According to PubChem BioAssay (NCATS):
Where “and” joins values, the source holds several entries; their conditions need not be identical. Equal entries are not always repeated. Records with an inconclusive call do not appear. Calls of active or inactive are those of the source. Unless noted, calls come from the whole dose curve; as a rule, active = well fitted curve in the direction sought with a large enough effect; inconclusive = small, poorly fitted or top-dose-only effect, or another doubt; inactive = no such curve, though single readings can be large; an effect the other way counts as inactive or inconclusive.

Columns and labels:
[1] = target: Glucocorticoid receptor (Homo sapiens) (UniProt P04150); test: GR-GFP Redistribution (AID 450;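 active = compounds whose dose series gives a full or clear partial fitted curve of increased nuclear translocation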; note: potency is the fitted concentration of half-maximal effect); details: U2OS GR-GFP nuclear translocation, laser cytometry, 2 h
[2] = target: Glucocorticoid receptor (Homo sapiens) (UniProt P04150); test: GR-EFC Redistribution (AID 451; calls by dose curve; note: potency is the fitted concentration of half-maximal effect); details: CHO-K1 GR-EFC translocation, beta-gal luminescence, 2 h
Summary of the method: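 Translocation of GR-ED fusion to nuclear EA restores b-gal, read by luminescence after 1 h room-temperature detection. Engineered CHO-K1 biosensor cells, 1,000/well, exposed 2 h at 37 C to titrations up to 46 uM final.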

[3] = target: Mitogen-activated protein kinase 10 (Mus musculus) (UniProt Q61831); test: JNK3 AlphaScreen Assay (AID 530; active = well fitted curve in either direction with a large enough effect, not every such curve was filed as active;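 note: kinase came from lysate of stimulated human HepG2 cells; signal reports phosphorylation of biotinylated GST-cJun 1-79 at Ser73 with 10 µM ATP; % is set by controls: 0 for no effect and ±100 for the full control effect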); details: JNK3 lysate, c-Jun phosphorylation; series mostly up to 57.1 µM
Summary of the method: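 Compound titrations were preincubated 15 minutes at room temperature with substrate, antibody and pre-activated JNK3-containing HepG2 lysate. Reactions were started with 10 uM ATP and stopped with EDTA-containing bead buffer for AlphaScreen detection.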

[4] = target: 3',5'-cyclic-AMP phosphodiesterase 4B (Homo sapiens) (UniProt Q07343); test: qHTS Assay for Inhibitors of PDE-IV (AID 607; active = well fitted activation curve with a large enough effect in the main read-out, with a control signal flat, not every such curve was filed as active; note: % of control where 0% means no effect); details: HEK293 ACTOne CNG channel cells, membrane potential fluorescence; series mostly up to 22.9 µM
Summary of the method: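 Live HEK293 cells with a modified cyclic nucleotide-gated (CNG) channel report intracellular cAMP via membrane-potential dye fluorescence (ex 535/em 590 nm). Endogenous PDE-IV was targeted. Compounds were tested at up to 22.9 uM final; RO 20-1724 100 uM served as control.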

[5] = Cell Viability - N2a (AID 540); details: N2a mouse neuroblastoma cell viability; series mostly up to 92.2 µM;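 note: plate controls were DMSO alone for no effect and tamoxifen control for full effect; nearly all actives have a fitted effect of over 45% in size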
Summary of the method: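 Mouse neuroblastoma N2a cells, 1500/well, exposed to compounds 40 h at 37 °C in complete medium. Viability measured as cellular ATP by CellTiter-Glo luminescence; AC50 from Hill fits of concentration-response.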

[6] = Cell Viability - HUV-EC-C (AID 542); details: HUV-EC-C endothelial cell viability, qHTS; series mostly up to 92.2 µM; note: % is set by controls: 0 for no effect and ±100 for the full control effect; nearly all actives have a fitted effect of over 35% in size
Summary of the method: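 HUV-EC-C human vascular endothelial cells, 1000/well, exposed to compound for 40 hr at 37 °C in complete medium. Intracellular ATP was read by CellTiter-Glo luminescence. AC50 came from Hill-equation fits of concentration-response data.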

[7] = Cell Viability - H-4-II-E (AID 543); details: H-4-II-E rat hepatoma viability; series mostly up to 92.2 µM; note: nearly all actives have a fitted effect of over 35% in size; note: potency is the fitted concentration of half-maximal effect
Summary of the method: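 Rat hepatoma H-4-II-E cells, 1500 per well, treated 40 h at 37 °C in complete medium. Cellular ATP read by CellTiter-Glo luminescence; AC50 from Hill fits of concentration-response.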

[8] = Cell Viability - SH-SY5Y (AID 544); details: SH-SY5Y neuroblastoma cell viability; series mostly up to 92.2 µM; note: nearly all actives have a fitted effect of over 55% in size; note: potency is the fitted concentration of half-maximal effect
Summary of the method: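 SH-SY5Y human neuroblastoma cells (1500/well) incubated 5 h, then compound-treated 40 h at 37 °C in complete medium. Viability read as intracellular ATP by CellTiter-Glo luminescence after 20 min; AC50 from Hill-equation fits of qHTS concentration-response.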

[9] = Cell Viability - Renal Proximal Tubule (AID 545); details: renal proximal tubule cells viability; series mostly up to 91.7 µM; note: nearly all actives have a fitted effect of over 40% in size
Summary of the method: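 Luminescent ATP signal (CellTiter-Glo) served as the viability read-out after 40 hr compound exposure of freshly isolated rat proximal tubule cells at 37 °C. Concentration-dependent ATP loss was fitted with the Hill equation to give AC50.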

[10] = Cellular Toxicity (caspase-3) HepG2 (AID 654); details: HepG2 caspase-3 activation, luminescence, 0% = DMSO only, 100% = tamoxifen; series mostly up to 92.2 µM;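 note: cells exposed to compound for 16 hours before reading; 0% = DMSO alone and 100% = caspase signal from 100 µM tamoxifen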
Summary of the method: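 HepG2 cells (1500/well) were treated 16 h at 37 °C in complete medium, then caspase 3/7 activity was read by Caspase-Glo luminescence. Data were normalized to DMSO and 100 uM tamoxifen; AC50 came from Hill-equation fits of qHTS concentration-response.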

[11] = Cellular Toxicity (caspase-3) Jurkat (AID 655); details: Jurkat caspase-3 activation, luminescence, DMSO = 0%, tamoxifen = 100%; at 92.2 µM (top of the series);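 note: cells exposed to compound for 16 h at 37 °C before reading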
Summary of the method: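 5000 Jurkat cells/well; compound 16 hr, 37 °C; Caspase-Glo 3/7 added, 20 min RT; luminescence read. Norm: DMSO = 0%, tamoxifen 100 uM = 100%. AC50, Hill model.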

[12] = Cellular Toxicity (caspase-3) HUV-EC-C (AID 656); details: HUV-EC-C cells, caspase-3 activation (apoptosis); series mostly up to 92.2 µM
Summary of the method: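 qHTS; HUV-EC-C, 1000 cells/well; 5 hr settle, 16 hr cmpd, 37°C; Caspase-Glo 3/7, 20 min RT; luminescence. Norm: DMSO = 0%, tamoxifen 100 uM = 100%. Hill-fit AC50.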

[13] = Cellular Toxicity (caspase-3) SHSY5Y (AID 657); details: SH-SY5Y caspase-3 activation, DMSO zero, 10 µM staurosporine = 100%; series mostly up to 91.7 µM
Summary of the method: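 qHTS, SH-SY5Y, 1500 cells/well, 5 h pre-incubation 37 °C; compound 16 h 37 °C; Caspase-Glo 3/7 1 h RT; luminescence. Norm.: DMSO = 0, 10 uM staurosporine = 100%. Hill fit → AC50.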

[14] = Cellular Toxicity (caspase-3) BJ (AID 658); details: BJ fibroblasts, luminescence, normalized: DMSO 0%, staurosporine 100%; series mostly up to 91.7 µM
Summary of the method: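 Readout: Caspase-Glo 3/7 luminescence increase in BJ cells after 16 hr treatment at 37 °C. Staurosporine and tamoxifen served as positive controls; AC50 values came from Hill modelling of data normalized to DMSO and 10 uM staurosporine.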

[15] = Cellular Toxicity (caspase-3) MRC-5 (AID 659); details: MRC-5 cells, luminescence, normalized: DMSO 0%, 10 µM staurosporine 100%; series mostly up to 91.7 µM
Summary of the method: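 Concentration-dependent caspase 3/7 activation is measured in human normal lung fibroblasts (MRC-5) following 16-hour treatment. AC50 values come from standard Hill-equation modeling of luminescence normalized to DMSO and 10 uM staurosporine.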

[16] = Cellular Toxicity (caspase-3) Mesangial (AID 660); details: mesangial cells, normalized: DMSO 0%, 100 µM tamoxifen 100%; series mostly up to 91.7 µM;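 note: cells exposed to compound for 16 h before the caspase read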
Summary of the method: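 Human renal glomerular mesangial cells, 1000/well, 5 h at 37 C before 16 h compound treatment. Caspase-Glo 3/7 luminescence after 20 min; normalized to DMSO and 100 uM tamoxifen, AC50 from Hill fit.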

[17] = Cellular Toxicity (caspase-3) SK-N-SH (AID 661); details: SK-N-SH caspase-3 activation, qHTS, DMSO as zero, staurosporine as full; series mostly up to 91.7 µM
Summary of the method: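 Human SK-N-SH neuroblastoma cells, 1500/well, were exposed to compounds for 16 hours at 37 °C. Caspase-Glo 3/7 luminescence was normalized to DMSO (basal) and 10 uM staurosporine (100%), and AC50 came from a Hill fit.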

[18] = Cellular Toxicity (caspase-3) H-4-II-E (AID 663); details: H-4-II-E rat hepatoma, scaled: DMSO 0%, 100 µM tamoxifen 100%; series mostly up to 92.2 µM;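 note: cells exposed to compound for 16 hr before readout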
Summary of the method: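 Apoptosis induction is scored as increased luminescence from caspase 3/7 substrate cleavage in rat hepatoma H-4-II-E cells exposed to compound for 16 hr. Activity is scaled between DMSO and 100 uM tamoxifen.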

[19] = Cellular Toxicity (caspase-3) N2a (AID 665); details: N2a cells, luminescence, normalized: DMSO 0%, 10 µM staurosporine 100%; series mostly up to 92.2 µM;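 note: compound exposure lasted 16 h at 37 °C before readout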
Summary of the method: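 Mouse N2a neuroblastoma cells, 1500 per well, treated 16 h at 37 °C in complete medium; caspase-3/7 activity by Caspase-Glo luminescence after 1 h. Normalized to DMSO and 10 uM staurosporine; AC50 from Hill fits.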

[20] = Cell Viability - NIH 3T3 (AID 541); details: NIH 3T3 cell viability, qHTS; at 92.2 µM (top of the series);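 note: plate controls were DMSO alone for no effect and tamoxifen positive control for full effect; nearly all actives have a fitted effect of over 25% in size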
Summary of the method: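 Mouse NIH 3T3 fibroblasts, 1000 cells/well, rested 5 hr at 37 °C, then exposed to compound for 40 hr at 37 °C in complete medium. Viability read as intracellular ATP by CellTiter-Glo luminescence; AC50 from Hill-equation fits of concentration-response data.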

Chain of 3',5'-cyclic-AMP phosphodiesterase 4B (Homo sapiens) (Q07343 whole entry, looked up): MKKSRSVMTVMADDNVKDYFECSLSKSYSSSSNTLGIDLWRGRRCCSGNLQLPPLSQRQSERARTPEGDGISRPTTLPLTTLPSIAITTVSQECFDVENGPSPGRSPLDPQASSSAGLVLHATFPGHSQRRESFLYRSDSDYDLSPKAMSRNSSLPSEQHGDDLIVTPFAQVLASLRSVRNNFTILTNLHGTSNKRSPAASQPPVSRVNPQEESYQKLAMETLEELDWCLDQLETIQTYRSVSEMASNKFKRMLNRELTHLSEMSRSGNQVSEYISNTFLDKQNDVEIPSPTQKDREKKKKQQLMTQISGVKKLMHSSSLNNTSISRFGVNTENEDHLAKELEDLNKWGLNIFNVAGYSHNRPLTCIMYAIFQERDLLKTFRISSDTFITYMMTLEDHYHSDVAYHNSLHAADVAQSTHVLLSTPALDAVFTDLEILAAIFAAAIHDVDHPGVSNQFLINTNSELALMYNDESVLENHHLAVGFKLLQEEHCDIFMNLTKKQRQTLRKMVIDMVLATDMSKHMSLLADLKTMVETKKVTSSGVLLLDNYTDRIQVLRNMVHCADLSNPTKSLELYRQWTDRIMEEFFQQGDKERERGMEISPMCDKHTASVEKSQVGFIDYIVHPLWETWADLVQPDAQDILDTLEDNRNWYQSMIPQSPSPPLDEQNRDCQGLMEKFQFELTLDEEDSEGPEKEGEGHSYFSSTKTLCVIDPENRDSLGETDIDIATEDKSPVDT
Chain of Glucocorticoid receptor (Homo sapiens) (P04150 whole entry, looked up, the tested form may be a part): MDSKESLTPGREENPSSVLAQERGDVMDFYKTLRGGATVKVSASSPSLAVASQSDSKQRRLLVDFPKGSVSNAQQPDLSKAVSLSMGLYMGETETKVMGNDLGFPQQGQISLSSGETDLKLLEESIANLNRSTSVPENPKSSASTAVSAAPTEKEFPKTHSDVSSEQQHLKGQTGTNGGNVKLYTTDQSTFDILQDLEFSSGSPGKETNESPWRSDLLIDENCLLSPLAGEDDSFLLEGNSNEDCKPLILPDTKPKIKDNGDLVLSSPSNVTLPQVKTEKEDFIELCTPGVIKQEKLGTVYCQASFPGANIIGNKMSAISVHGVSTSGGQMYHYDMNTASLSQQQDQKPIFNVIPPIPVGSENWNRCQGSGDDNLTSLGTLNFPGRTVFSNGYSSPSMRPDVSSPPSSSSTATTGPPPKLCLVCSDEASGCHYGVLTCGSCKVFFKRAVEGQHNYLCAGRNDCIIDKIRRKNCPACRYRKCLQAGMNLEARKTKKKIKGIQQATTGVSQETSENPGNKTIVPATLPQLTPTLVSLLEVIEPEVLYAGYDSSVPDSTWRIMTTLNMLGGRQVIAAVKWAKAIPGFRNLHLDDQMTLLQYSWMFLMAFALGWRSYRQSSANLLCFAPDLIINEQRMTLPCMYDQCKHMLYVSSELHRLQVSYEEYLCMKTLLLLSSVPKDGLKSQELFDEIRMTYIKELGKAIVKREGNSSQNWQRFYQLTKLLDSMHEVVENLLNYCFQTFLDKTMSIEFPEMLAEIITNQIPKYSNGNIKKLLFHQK

CCC1(CC)C(=O)C=CNC1=O
inactive: Potency [1] > 20.6 µM | Potency [2] > 20.6 µM | outcome [3] | outcome [4]

C[C@]1(O)CC[C@H]2[C@@H]3CCC4=CC(=O)CC[C@]4(C)[C@@]3(F)[C@@H](O)C[C@@]21C
inactive: outcome [3] | outcome [5] | Potency [6] | Potency [7] | Potency [8] | outcome [9] | outcome [10] | caspase-3 activation [11] -1.66% | Potency [12] | outcome [13] | outcome [14] | outcome [15] | outcome [16] | outcome [17] | outcome [18] | outcome [19]

C[C@]12CCC(=O)C=C1CC[C@@H]1[C@@H]2CC[C@]2(C)C(=O)CC[C@@H]12
active: activity change, negative = cytotoxicity [20] -137% and -117% | Potency [7] 25.1 µM
inactive: outcome [3] | outcome [5] | Potency [6] | Potency [8] | outcome [9] | outcome [10] | caspase-3 activation [11] 7.89% and 0.322% | Potency [12] | outcome [13] | outcome [14] | outcome [15] | outcome [16] | outcome [17] | outcome [18] | outcome [19]

CNC(C)(C)Cc1ccccc1
inactive: Potency [1] > 20.6 µM | Potency [2] > 20.6 µM | outcome [3] | outcome [4]

CCOC(=O)CC(SP(=S)(OC)OC)C(=O)OCC (centres undefined)
inactive: outcome [3] | outcome [5] | activity change, negative = cytotoxicity [20] -25.9% | Potency [6] | Potency [7] | outcome [9] | outcome [10] | caspase-3 activation [11] -0.413% | Potency [12] | outcome [13] | outcome [14] | outcome [15] | outcome [16] | outcome [17] | outcome [18] | outcome [19]
active: Potency [8] 12.6 µM

O=C(O)CCCc1ccc(N(CCCl)CCCl)cc1
inactive: outcome [3] | outcome [5] | Potency [6] | outcome [9] | outcome [4] | Potency [12] | outcome [14] | outcome [15] | outcome [16] | outcome [18] | outcome [19]
active: Potency [8] 3.16 µM | caspase-3 activation [11] 96.5%

CN1C[C@H](C(=O)N[C@]2(C)O[C@@]3(O)[C@@H]4CCCN4C(=O)[C@H](Cc4ccccc4)N3C2=O)C=C2c3cccc4[nH]cc(c34)C[C@H]21
inactive: outcome [3] | outcome [5] | Potency [6] | outcome [9] | outcome [10] | Potency [12] | outcome [13] | outcome [14] | outcome [15] | outcome [16] | outcome [17] | outcome [18] | outcome [19]

C#C[C@]1(O)CC[C@H]2[C@@H]3CCC4=CC(=O)CC[C@]4(C)[C@H]3CC[C@@]21C
active: Potency [1] 0.338 µM

C=CCN1C[C@H](C)N([C@H](c2ccc(C(=O)N(CC)CC)cc2)c2cccc(OC)c2)C[C@H]1C
inactive: Potency [1] > 46 µM | Potency [2] > 46 µM | outcome [3] | outcome [4]

COc1c2c(cc3c1OCO3)CCN(C)C2
inactive: Potency [1] > 20.6 µM | Potency [2] > 20.6 µM | outcome [3] | outcome [4]

Clc1cccc(SC2CCNCC2)n1
inactive: outcome [3]

COP(=S)(OC)Oc1ccc(SC)c(C)c1
inactive: outcome [5] | activity change, negative = cytotoxicity [20] -11.1% | Potency [6] | Potency [7] | Potency [8] | outcome [9] | outcome [10] | caspase-3 activation [11] 0.672% | Potency [12] | outcome [13] | outcome [14] | outcome [15] | outcome [16] | outcome [17] | outcome [18] | outcome [19]

COC(=O)C(c1ccccc1)C1CCCCN1 (centres undefined)
inactive: outcome [3] | outcome [5] | activity change, negative = cytotoxicity [20] -13.4% | Potency [6] | Potency [7] | Potency [8] | outcome [9] | outcome [10] | caspase-3 activation [11] 0.101% | Potency [12] | outcome [13] | outcome [14] | outcome [15] | outcome [16] | outcome [17] | outcome [18] | outcome [19]

COc1cc(OC)c(OC)cc1C=O
inactive: outcome [5] | activity change, negative = cytotoxicity [20] 6.21% | Potency [6] | Potency [7] | Potency [8] | outcome [9] | outcome [10] | caspase-3 activation [11] 1.29% | Potency [12] | outcome [13] | outcome [14] | outcome [15] | outcome [16] | outcome [17] | outcome [18] | outcome [19]

O=C(CCCN1CCC2(CC1)C(=O)NCN2c1ccccc1)c1ccc(F)cc1
inactive: Potency [1] > 46 µM and > 20.6 µM | Potency [2] > 46 µM and > 20.6 µM | outcome [3] | outcome [4]

O=c1[nH]oc2c1CCNC2
inactive: Potency [1] > 46 µM and > 20.6 µM | Potency [2] > 46 µM and > 20.6 µM | outcome [3] | outcome [4]

CC(C)c1cccc(C(C)C)c1O
inactive: outcome [3] | outcome [5] | activity change, negative = cytotoxicity [20] 4.32% | Potency [6] | Potency [7] | Potency [8] | outcome [9] | outcome [4] | outcome [10] | caspase-3 activation [11] 0.709% | Potency [12] | outcome [13] | outcome [14] | outcome [15] | outcome [16] | outcome [17] | outcome [18] | outcome [19]
